IL1B secr inh – qHTS for Inhibitors of Inflammasome Signaling: IL-1-beta AlphaLISA Primary Screen. THP-1 LPS/ATP IL-1B secretion, AlphaLISA, 16 h; stronger effect = lower value. activity change, % at 57.5 µM. hit rate 4.7% among 360,000; in the data active means activity change below about -50%; inconclusive means mostly about -30% to -49%
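Secreted IL-1B measured by AlphaLISA bead assay after 16 h compound exposure of THP-1 cells; compounds (final up to 57.5 uM) added 1 h before LPS (250 ng/mL) and ATP (1.25 mM) stimulation; lower signal means less secretion.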
HT1080-NT tox – qHTS for induction of synthetic lethality in tumor cells producing 2HG: qHTS for the HT-1080-NT fibrosarcoma cell line | HT-1080-NT fibrosarcoma viability, CellTiter-Glo ATP luminescence, 48 h | Potency, µM (highest dose often 46.1 µM), for the others: at the highest dose activity, negative = less viability, most hits filed as cytotoxic | hit rate 1.6% among 360,000;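 further: NT is the 2HG producing partner of a matched IDH1 knockdown line; potency means the concentration at half of the fitted maximal effect; 0% = DMSO-treated cells and -100% = media-only wells without cells; nearly all actives have a fitted effect of over 55% in size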
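HT-1080-NT; 750 cells/well; 5% FBS RPMI; 48 h compound, 37 degrees C; CellTiter-Glo luminescence; curve fitting and curve-class assignment.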
DT40 TDP1 CPT – qHTS for Inhibitors of human tyrosyl-DNA phosphodiesterase 1 (TDP1): qHTS in cells in presence of CPT. chicken DT40 Tdp1-/-;hTDP1 cells + 20 nM CPT, ATP luminescence, 48 h. Potency, µM (doses to about 46.2 µM), inactives show at the highest dose activity change, negative = growth inhibition, actives largely listed as inhibitors. hit rate 12% among 420,000; further: potency means the concentration at half of the fitted maximal effect; nearly all actives have a fitted effect of over 55% in size
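Chicken DT40 Tdp1-/- cells complemented with human TDP1, 400 cells/well, exposed to compounds plus 20 nM camptothecin for at least 48 h at 37 C; viability read as ATP content by CellTiter-Glo luminescence.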
ELG1 repair inh – qHTS screen for small molecules that inhibit ELG1-dependent DNA repair in human embryonic kidney (HEK293T) cells expressing luciferase-tagged ELG1. HEK293T ELG1-luciferase reporter, luminescence, 16 h; DNA damage induced by 5-fluorouridine. hit rate 2.3% among 330,000. Potency, µM (top dose mostly 46.1 µM), for the others: at the highest dose activity change, negative = inhibition, actives largely listed as inhibitors; further: potency means the concentration at half of the fitted maximal effect; nearly all actives have a fitted effect of over 55% in size
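Luminescence from the luciferase reporter, measured 30 min after ONE-Glo reagent at room temperature, was the read-out. Beforehand, 2,000 cells per well were exposed for 16 hr at 37 °C to 5-fluorouridine together with compound or vehicle.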
HT1080 IDH1KD tx – qHTS for induction of synthetic lethality in tumor cells producing 2HG: qHTS for the HT-1080-IDH1KD cell line | HT-1080 IDH1 knockdown viability, ATP luminescence, 48 h | Potency, µM (top dose mostly 46.1 µM), for inactives: at the top dose activity, negative = toxicity, actives largely listed as cytotoxic | hit rate 2% among 360,000 | AID 686971, 2013;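 further: potency means the concentration at half of the fitted maximal effect; 0% = DMSO wells and -100% = cell-free medium wells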
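Assay cells: HT-1080 with IDH1 knockdown, 750 per well, RPMI/5% FBS. Exposure: 48 h at 37 °C following 2 h pre-incubation. Read: CellTiter-Glo luminescence; fitted concentration-response, curve class assigned.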
TDP1 cell noCPT – qHTS for Inhibitors of human tyrosyl-DNA phosphodiesterase 1 (TDP1): qHTS in cells in absence of CPT. DT40 Tdp1-/- hTDP1 cells, no CPT, ATP luminescence, 48 h. Potency, µM (top dose mostly 46.2 µM), inactives show at the highest dose activity change, negative = growth inhibition, most hits filed as inhibitors. hit rate 15% among 420,000. AID 686978, 2013; further: potency means the concentration at half of the fitted maximal effect; nearly all actives have a fitted effect of over 55% in size
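Growth kinetics read by CellTiter-Glo luminescence after ≥48 hr at 37 °C. Cells: DT40 Tdp1-/- stably carrying human TDP1, 400 per well, compound exposure in the absence of CPT (DMSO vehicle).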
* hit, by the source's call; ? = inconclusive; nt = no result shown; ! = not active in a repeat. Compounds with a hit are over-represented: about 19% of the library has one in this group of screens. Unless noted, the call rests on the fitted dose curve; in most records, active means well fitted curve in the direction sought with a large enough effect; inconclusive means small, poorly fitted or top-dose-only effect, or another doubt; inactive means no such curve, though single readings can be large; an effect the other way counts as inactive or inconclusive. Unless noted, on the % scale 0 is the no-effect control and ±100 the full control effect.

SMILES	IL1B secr inh	HT1080-NT tox	DT40 TDP1 CPT	ELG1 repair inh	HT1080 IDH1KD tx	TDP1 cell noCPT
CCC(=O)Nc1nc2ccccc2n1Cc1ccccc1	25	?	15µM*	?	?	16µM*
CCOC(=O)C1(Cc2ccccc2C(F)(F)F)CCN(Cc2ccon2)CC1	-8	-21%	?	?	-24%	15µM*
O=C(Nc1nc2n(n1)C(c1ccc(F)cc1)C=C(c1ccccc1)N2)c1cccc([N+](=O)[O-])c1 (centres undefined)	nt	nt	18µM*	nt	nt	10µM*
Cc1ccc2nc(NC(=O)CSc3nc4c(c(=O)n3C)SC(C)C4)sc2c1 (centres undefined)	-56*	-23%	21µM*	-13%	-26%	21µM*
O=C(Nc1cccnc1)c1ccc(COc2ccccc2Br)cc1	-67*	?	?	?	?	?
COc1ccc2cc(C(=O)N3CCc4ccccc43)[nH]c2c1	7	-5%	-15%	?	-1%	-29%
Cc1ccc(-c2nc3sccn3c2Nc2ccccc2C)cc1	nt	nt	?	nt	nt	23µM*
Cc1cc2oc(=O)cc(-c3ccccc3)c2c(C)c1-c1ccc(C#N)cc1	39	-15%	16µM*	-15%	-3%	16µM*
COCCSc1nnc(NC(=O)C2CC(=O)N(C3CCCC3)C2)s1 (centres undefined)	35	17%	-1%	-6%	20%	-1%
COc1cc(-c2nc3cccc(C)n3c2NCC2CCCO2)ccc1O (centres undefined)	-21	-6%	-14%	-10%	-1%	?
C=CCN1C(=O)c2ccc(C(=O)N(C)CC(=O)Nc3c(C)cccc3C)cc2C1=O	9	-4%	-15%	-10%	2%	3%
Cc1nn(-c2ccc(N3CCCC3)nn2)c(C)c1CCC(=O)NCc1ccc(F)cc1	nt	nt	-26%	nt	nt	-30%
COc1cccc(NC(=O)c2cc3c(=O)n(Cc4cccnc4)ccc3nc2C)c1	nt	nt	3%	nt	nt	-30%
O=C(COc1cccc(C(F)(F)F)c1)NNC(=O)c1ccc(=O)[nH]c1	7	6%	-8%	9%	4%	18%
CCNC(=S)Nc1cc(OCC)c(N2CCOCC2)cc1OCC	15	22%	?	-7%	27%	?
CN(C)c1ccc(-n2cccc2/C=C/[N+](=O)[O-])cc1	-101*	6.5µM*	16µM*	?	6.5µM*	4.1µM*
CC(C)(C)NC(=O)C(c1ccc(O)cc1)N(Cc1ccco1)C(=O)CCC(=O)Nc1ccccn1 (centres undefined)	-8	20%	-20%	-1%	7%	-1%
NC(=O)C1CCN(C(=O)c2ccc3c(=O)n(Cc4ccco4)c(SCc4ccc([N+](=O)[O-])cc4)nc3c2)CC1	-19	-5%	?	?	-3%	?
CCOc1ccc(/C=C2/Sc3ccc(C(=O)N4CCOCC4)cc3N(C)C2=O)cc1OC	-62*	-16%	?	8.2µM*	?	16µM*
O=C(CSc1ncnc2sc3c(c12)CCCC3)c1ccco1	-2	-9%	?	?	-13%	?
CC(=O)Nc1nonc1-c1nc2ccccc2n1Cc1nnc(C)o1	30	-5%	-6%	-13%	7%	13%

Compound activity as filed in PubChem.
